# Screening results (PubChem BioAssay)
# Sampled rows, rich in hits. Any-hit rate of the full collection: about 8.3%.
# HCMV antiviral = qHTS Assay for inhibitors of the human cytomegalovirus (HCMV); actives 4.5% (n = 410,000); activity change, negative = inhibition, % at 57.5 µM; HFF cells, HCMV-luciferase reporter, 72 h; stronger effect = lower value; AID 1259415, 2018; in the data active = activity change below about -60%; inconclusive = no clear call, values can overlap the other calls; inactive = above about -39%
#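 Two-dose cell screen: HFF monolayers treated with compounds and infected with luciferase-expressing HCMV at 1 PFU/cell, 72 h at 37C, then lysed for luciferase measurement.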
# HCV inh = qHTS Assay for Inhibitors of Hepatitis C Virus (HCV); actives 3.4% (n = 340,000); Potency, µM (titrated, usually from 41.8 µM), for the others: at the top dose activity change, negative = inhibition, actives largely listed as inhibitors; Huh7.5.1 HCVcc-Cre infection, luciferase reporter, 44 h; note: potency is the fitted concentration of half-maximal effect
#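 HCVcc-Cre virus at an moi near 0.5 was added right after compound to cells cultured 4 h from seeding (1,000 cells/well). Luciferase activity was determined 44 h later, 15 min after substrate addition at RT.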
# LASV entry inh = qHTS for Inhibitors of binding or entry into cells for Lassa Virus; Potency, µM (titrated, usually from 37.9 µM), for the others: at the highest dose activity change, negative = inhibition, usual class: inhibitors; actives 1.2% (n = 300,000); Lassa virus pseudotype entry inhibition, cell reporter; calls by dose curve; tested in HEK293 cells; note: potency is the fitted concentration of half-maximal effect; nearly all actives have a fitted effect of over 50% in size
# FBPA Giardia inh = qHTS Assay for Inhibitors of Fructose-1,6-bisphosphate Aldolase from Giardia Lamblia; actives 0.71% (n = 290,000); Potency, µM (titrated, usually from 59.6 µM), inactives show at the top dose activity, negative = inhibition, hits mostly inhibitors; purified Giardia FBPA; A8B2U2; AID 2451, 2010; note: potency is the fitted concentration of half-maximal effect; nearly all actives have a fitted effect of over 55% in size
# Target sequence (A8B2U2 whole entry, looked up): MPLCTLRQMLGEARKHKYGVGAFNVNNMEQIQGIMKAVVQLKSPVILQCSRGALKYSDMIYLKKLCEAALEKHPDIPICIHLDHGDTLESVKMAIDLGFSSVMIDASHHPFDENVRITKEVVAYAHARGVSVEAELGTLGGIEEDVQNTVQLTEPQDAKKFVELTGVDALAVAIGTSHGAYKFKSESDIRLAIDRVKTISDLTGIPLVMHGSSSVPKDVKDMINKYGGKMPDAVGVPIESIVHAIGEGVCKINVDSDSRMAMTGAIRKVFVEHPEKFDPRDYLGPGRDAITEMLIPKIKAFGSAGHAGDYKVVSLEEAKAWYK
#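 40 nM FBPA preincubated 10 min at RT with compound (up to 57.5 uM final), then substrate plus GAPDH/TPI/NAD/arsenate coupling and diaphorase/resazurin added. Fluorescence read after 20 min at RT, 525/598 nm.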
# FMDV inh = High Throughput Screening for Foot and Mouth Disease Virus Antivirals. FMDV antiviral cell-based qHTS. Potency, µM (doses to about 57.9 µM), for inactives: at the top dose activity change, negative = inhibition, usual class: inhibitors. actives 1.2% (n = 410,000). AID 1159524, 2015; calls by dose curve; tested in HEK293T cells; note: read-out not given here; potency is the fitted concentration of half-maximal effect; nearly all actives have a fitted effect of over 45% in size
# Marburg entry inh = qHTS for inhibitors of binding or entry into cells for Marburg Virus; Potency, µM (highest dose often 37.8 µM), for inactives: at the top dose activity change, negative = inhibition, hits mostly inhibitors; actives 1.8% (n = 300,000); Marburg virus pseudotyped entry inhibition, cell reporter; calls by dose curve; tested in HEK293 cells; note: potency is the fitted concentration of half-maximal effect
# Starred values were filed as active, the others as inactive; ? = inconclusive; nt = no result given; ! = not active in a repeat; [ ] = dose if it differs, or a comment. Unless noted, calls come from the whole dose curve; as a rule, active = well fitted curve in the direction sought with a large enough effect; inconclusive = small, poorly fitted or top-dose-only effect, or another doubt; inactive = no such curve, though single readings can be large; an effect the other way counts as inactive or inconclusive. % is set by controls: 0 for no effect and ±100 for the full control effect.
SMILES,HCMV antiviral,HCV inh,LASV entry inh,FBPA Giardia inh,FMDV inh,Marburg entry inh
O=C(CCN1C(=O)/C(=C\c2ccccc2)SC1=S)NNC(=O)c1cccnc1,-62*,14%,?,5%,0%,?
COc1ccc(OC)c(C(=O)CCCC(=O)c2cc(OC)ccc2OC)c1,-61*,?,nt,10%,-2%,nt
CCc1ccc(/C=C/C(=O)C2C(=O)c3ccccc3C2=O)cc1,15,?,2.3µM*,0%,nt,?
CC(C)(C)OC(=O)N/N=C/c1ccc(N2CCOCC2)s1,58,0%,1.8µM*,6%,12%,11%
COC(=O)CNc1nc(-c2cccnc2)nc2ccccc12,-3,?,19%,-5%,-27%,0%
Cn1cnc2nc(Cl)nc(Cl)c21,-72*,32µM*,?,nt,?,?
NCc1ccccc1Sc1ccccc1CO,-18,nt,nt,nt,nt,nt
CN(CCCNC(=O)c1cc2c(Cl)nc3ccccc3c2s1)Cc1ccccc1,?,13µM*,?,-4%,-14%,10µM*
O=C(NNC1=C(C(=O)C(F)(F)F)CCC1)c1ccccc1Cl,?,-5%,8%,5%,0%,9%
O=C(CNC(=O)c1ccco1)N/N=C/c1cc(Br)ccc1O,22,?,nt,-19%,6%,2µM*
CCOc1ccc(/C=C/C2=CC(C)(C)NC(=S)N2)cc1,-94*,?,-11%,-4%,-10%,12%[46.1 µM]
C[C@@H](c1ccccc1)N1C(=O)[C@H]2[C@H]3[C@H](O)[C@H](O)C/C(=N/OCc4ccccc4)[C@@H]3CC[C@@H]2C1=O,nt,nt,nt,-2%[12.9 µM],nt,nt
Cc1ccc2cc(CNC(C)c3cccc4ccccc34)c(N3CCC(O)CC3)nc2c1 (stereo unspecified),nt,nt,nt,nt,0%,nt
CCc1ccc(-n2cnc3cc(C(=O)NCc4ccc(C)cc4)ccc32)cc1,-13,nt,?,nt,2%,nt
CC(C)(C)C(=O)OCOC(=O)[C@@H]1N2C(=O)[C@@H](N=CN3CCCCCC3)[C@H]2SC1(C)C,22,0.5µM*,nt,-1%[21.7 µM],-13%,nt
Cc1cc(C)c(S(=O)(=O)NCc2ccc3c(c2)cc(C)n3C)c(C)c1,-93*,?,nt,-8%,-18%,nt
COC(=O)[C@@H]1[C@@H](CO)[C@@H]2Cn3c(cccc3=O)[C@@H]2N1C(=O)c1ccccc1,-5,nt,nt,nt,nt,nt
Cc1ccc(-c2nc(C(=O)NCC3CCCO3)cc3c2[nH]c2ccccc23)cc1 (stereo unspecified),-95*,?,nt,15%,?,nt
C[C@H](NC(=O)[C@@H](N)Cc1ccc(O)cc1)C(=O)NCC(=O)N(C)[C@@H](Cc1ccccc1)C(=O)N[C@H](CO)CCS(C)=O (stereo partly specified),nt,nt,nt,nt,-12%[6.7 µM],nt
CN(C)S(=O)(=O)c1cccc(NC(=O)c2ccc(N3CCOCC3)c([N+](=O)[O-])c2)c1,-71*,?,?,-9%,?,?
CCCCCCC(=O)N1C/C=C\C(c2ccc(OC)cc2)N(Cc2ccc(F)cc2)C(=O)C1Cc1ccccc1 (stereo unspecified),nt,nt,nt,-5%,nt,nt
Cc1cccc(Nc2nc(N)nc(CCl)n2)c1,-104*,3.2µM*,?,-3%,15%,?
CCOC(=O)c1c(C)[nH]c(C(=O)NNC(=O)c2ccccc2)c1C,195,-18%,?,6%,-9%,-29%
CC1C/C(=C/c2ccco2)C(=O)/C(=C/c2ccco2)C1 (stereo unspecified),nt,1%[0.335 µM],-4%,?,nt,?
CCN(CC)S(=O)(=O)c1ccc(NC(=O)c2ccccc2N(C)S(C)(=O)=O)cc1,-13,6%,-9%,1%,9%,0%
SMILES,HCMV antiviral,HCV inh,LASV entry inh,FBPA Giardia inh,FMDV inh,Marburg entry inh
CC(=O)[C@@H]1[C@H]2[C@H](C(=O)[C@H]3OC[C@@H]2O3)[C@H]2C=Cc3ccccc3N21,nt,nt,nt,22µM*,nt,nt
C#CCN1C(=O)[C@]2(O[C@H](COc3ccccc3)CC3=C2CCC3)c2ccccc21,nt,nt,?,nt,nt,-41%[14.2 µM]
CN(C)c1ccc(CNc2nc3cc(-c4ccc(F)cc4)sc3c(=O)n2C)cc1,-86*,nt,nt,nt,0%,nt
O=[N+]([O-])c1cccc(C=NNc2ccc3ccccc3n2)c1O,-97*,?,2.5µM*,nt,10µM*,2.2µM*
O=C(c1ccc(CS(=O)c2ccccc2Cl)o1)N1CCN(c2ccccc2F)CC1 (stereo unspecified),-67*,nt,-13%[46.1 µM],nt,-23%,nt
COc1ccc(C2C3C=CCC(c4cccc(/C=C/c5ccccc5)c4)C3C(=O)N2Cc2ccccc2)cc1Cl (stereo unspecified),nt,nt,nt,8%,nt,nt
N#C/C(=C/c1ccc(Sc2nc3ccccc3[nH]2)o1)c1ccccc1F,-102*,11µM*,-17%,-12%,?,-6%
CC(=O)c1cccc(NC(=O)CCS(=O)(=O)c2ccc(Br)s2)c1,?,-4%,3%[46.1 µM],-4%,-11%,?
CC(=O)Nc1ccc(NC(=O)c2cc(=O)c3ccccc3o2)cc1,-85*!,-18%,-3%[46.1 µM],-6%,-1%,5%[46.1 µM]
CCn1c(/C=C/N(C)c2ccccc2)[n+](CC)c2ccc(Cl)cc21,-94*,32µM*,8.2µM*,0%,nt,?
CCOc1ccc(Br)cc1S(=O)(=O)NC1=NCCCCC1,-64*,-7%,14%,nt,21%,?
COc1ccccc1OCCOCCOc1ccc(C)cc1[N+](=O)[O-],6,-21%,-6%,0%,-17%,11%
O=C(c1ccccc1)c1ccc(C(=O)N2CCN(c3ccc(O)cc3)CC2)cc1,-78*,-3%,nt,nt,-2%,nt
CCOc1ccc2nc(NC(=O)c3ccc(OCC4CCCO4)cc3)sc2c1 (stereo unspecified),?,4µM*,-14%,-5%,18µM*,-30%[46.1 µM]
CCOc1ccc(OCC)c(NS(=O)(=O)c2cc(-c3onc(C)c3C)ccc2OC)c1,-4,nt,6%[46.1 µM],nt,22%,nt
COc1ccc(Br)cc1/C=N/NC(=O)C[n+]1ccccc1,3,14%,nt,-5%,-8%,nt
CN(C)c1ncc2nc(-c3ccc(Cl)cc3)c(=O)n(Cc3cccs3)c2n1,nt,nt,nt,-7%,-15%,nt
CCOc1ncccc1C(=O)N1CCN(c2cc(Cl)ccc2C)CC1,-19,?,?,4%,?,?
Cc1ccc(-n2c(=O)cc(N3CCN(c4ccccc4Cl)CC3)[nH]c2=O)cc1,3,nt,2%[46.1 µM],nt,-22%,nt
COc1ccc(-n2nc(C(=O)NCCc3ccc(OC)c(OC)c3)c3c4ccccc4n(C)c3c2=O)cc1Cl,10,nt,?,nt,?,?
Cc1cccc(CNC(=O)CCn2c(=O)c3cccn3c3ccc(F)cc32)c1,-85*,nt,5%[46.1 µM],nt,-10%,nt
COc1ccc(/C=N/NC(=S)Nc2cccc(C(=O)O)c2)cc1OC,-34,12%,?,-20%,16µM*,?
Brc1ccc(/C=N/Nc2ccc3ccccc3n2)cc1,133,12%,?,-9%,0%,-20%
C(=C\CSc1nnnn1-c1ccccc1)/CSc1nnnn1-c1ccccc1,5,?,-7%,-5%,-7%,8%
NCCCn1c(C(=O)c2cc(Cl)c(N)c(Cl)c2)c2ccc([N+](=O)[O-])cc2[n+]1[O-],-67*,?,nt,nt,-14%,nt
